DUSP1 inh: blocks human MKP-1 phosphatase activity; recombinant MKP-1, OMFP hydrolysis fluorescence; inhibition, %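 (compounds tested at a single concentration somewhere between 10 and 100 µM)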; actives 0.15% (n = 65,000); AID 374;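 active = inhibition above about 50%, limit read from the data; inconclusive = inhibition over screen mean plus 3 SD, below that limit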
CatB mixtures: inhibitors of human cathepsin B in compound mixtures. inhibition, %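 (ten-compound pools at 5 µM per compound and 50 µM total)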. P07858. actives 0.06% (n = 62,000). Purified cathepsin B, AMC dipeptide fluorescence. AID 488; in the data active = inhibition above about 22%, passing the limit was not always enough; inconclusive = no clear call, values can overlap the other calls
CatL block: blocks human cathepsin L protease activity | P07711 | purified cathepsin L, fluorogenic substrate, fluorescence | inhibition, %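 (tested at 10 µM)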 | actives 0.17% (n = 58,000) | AID 460; in the data active = inhibition above about 45%
Target sequence (P07711 114-288 limits assumed): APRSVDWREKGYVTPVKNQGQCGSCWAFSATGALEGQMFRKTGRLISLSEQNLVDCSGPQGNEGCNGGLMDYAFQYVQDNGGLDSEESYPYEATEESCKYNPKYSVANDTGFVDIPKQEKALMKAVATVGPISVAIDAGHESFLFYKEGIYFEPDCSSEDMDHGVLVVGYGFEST
Target sequence (P07711 292-333 limits assumed): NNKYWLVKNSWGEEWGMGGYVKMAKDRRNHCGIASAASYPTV
CatB inh: blocks human cathepsin B protease activity | inhibition, %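 (tested at 10 µM)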 | purified cathepsin B, fluorogenic substrate, fluorescence | AID 453 | actives 0.1% (n = 63,000); in the data active = inhibition above about 21%
Cdc25B inh: human M-phase inducer phosphatase 2 inhibition; actives 0.1% (n = 65,000); P30305; inhibition, %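 (compounds tested at 10 µM final in the well)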; recombinant Cdc25B, OMFP fluorescence Ex485/Em525; in the data active = inhibition above about 50%
CatS block: human cathepsin S inhibition; actives 0.06% (n = 62,000); inhibition, %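 (tested at 5 µM per compound within 10-compound mixtures)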; recombinant cathepsin S, AMC dipeptide fluorescence, pooled mixtures; in the data active = inhibition above about 32%, passing the limit was not always enough; inconclusive = no clear call, values can overlap the other calls
Target sequence (P25774 115-331 limits assumed): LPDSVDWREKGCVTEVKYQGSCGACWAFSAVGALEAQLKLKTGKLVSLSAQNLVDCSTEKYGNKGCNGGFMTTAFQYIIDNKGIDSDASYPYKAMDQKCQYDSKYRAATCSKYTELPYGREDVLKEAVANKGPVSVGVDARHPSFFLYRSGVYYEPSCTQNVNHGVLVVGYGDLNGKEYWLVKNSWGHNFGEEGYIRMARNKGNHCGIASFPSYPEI
Of the large screens only hits and unclear results are named; the others gave an inactive call. Hits are enriched below; roughly 0.57% of the tested compounds scored in any of these assays.

COc1ccc(S(=O)(=O)n2nc(OC(=O)c3ccco3)cc2N)cc1	CatB mixtures 67.5, CatB inh 78.2
O=C(NCCCN1CCN(Cc2ccccc2)CC1)C1CCN(c2nnc(-n3cccc3)s2)CC1	CatL block 63.8
CSc1nnc(-c2ccccc2)c(=O)[nH]1	none
O=C(NCCCc1ccccc1)C1CCN(c2nnc(-n3cccc3)s2)CC1	none
COc1cc(OC)cc(-n2nc(C(=O)NCCCN3CCOCC3)c3ccccc3c2=O)c1	Cdc25B inh 76
CCc1c(C)[nH]n(CCC#N)c1=O	none (no result: CatL block)
Cc1nn2c(-c3cccc(NC(=O)c4ccco4)c3)nnc2c2ccccc12	DUSP1 inh 51 (no result: CatB mixtures, CatL block, CatB inh, CatS block)
Cc1ccc(N(CC(=O)NC2CCC(C)CC2)S(=O)(=O)c2cccnc2)cc1 (stereo unspecified)	CatL block 72
CCOC(=O)c1ccc(NC2c3ncccc3C(=O)N2Cc2ccc(F)cc2)cc1 (stereo unspecified)	DUSP1 inh 52
CC(=O)N1CCCc2cc(S(=O)(=O)N(C)Cc3ccccc3)ccc21	none
COc1ccccc1N=Cc1nc(-c2ccccc2)oc1OC(C)=O	CatB mixtures 33, CatB inh 41
COc1ccc(C2C(C(=O)NCc3ccccn3)c3cc(OC)c(OC)cc3C(=O)N2C)cc1 (stereo unspecified)	CatL block 58.9
N#Cc1nc(N2CCCCC2)nc(N2CCOCC2)n1	CatL block 57.7, CatS block 57.9
Cn1c(C(=O)NCCN2CCOCC2)cc2c(=O)n(C)c3ccccc3c21	CatS block 81 (no result: CatL block)
Cn1c(C(=O)NCCN2CCN(c3ccccc3F)CC2)cc2c(=O)n(C)c3ccccc3c21	none
CCC12CC3CC(C1)CC(C(=O)Nc1nn[nH]n1)(C3)C2	none
COC(=O)C1C2C=CC3(CN(CCc4ccccc4)C(=O)C13)O2 (stereo unspecified)	none (no result: CatB mixtures, CatL block, CatB inh, CatS block)
CC(c1nnc(SCC(=O)NC(=O)NCc2ccco2)n1-c1ccc(Cl)cc1)N(C)C (stereo unspecified)	CatL block 60.8
CCCCc1c(C)nn(-c2nnc3c4ccccc4n(C)c3n2)c1C	CatL block 94 (no result: CatB mixtures, CatS block)
Cc1ccc(Nc2ncc3c(n2)CC(c2ccco2)CC3=O)c(C)c1 (stereo unspecified)	Cdc25B inh 78
O=S(=O)(/N=S1/CC=CCN1S(=O)(=O)c1ccccc1)c1ccccc1 (stereo unspecified)	CatB mixtures inconclusive, CatB inh 34.8 (no result: CatL block)
O=C(c1cccn2c(=O)c3ccc(Cl)cc3nc12)N1CCN(Cc2ccc3c(c2)OCO3)CC1	DUSP1 inh 64.1
O=C1c2ccccc2C(O)(Cc2ccccc2)N1C1CCCCC1 (stereo unspecified)	CatL block 104.5
CN(C1CCCCC1)S(=O)(=O)c1ccc(C(=O)O)cc1	none
CSc1nc(C2CC2)cc(-c2cccs2)c1C#N	CatB inh 48.1
O=C(Cn1c(=O)oc2ccccc21)N(Cc1ccccc1)C1CCS(=O)(=O)C1 (stereo unspecified)	none
CC1(C)O[C@@H]2C[C@H]3[C@@H]4CCC5=CC(=O)C=C[C@]5(C)[C@@]4(F)[C@@H](O)C[C@]3(C)[C@]2(C(=O)CO)O1	none
N#CC1=C(N)N2C(=C(C#N)C13CCCCC3)SC1CCCCC12O (stereo unspecified)	Cdc25B inh 62.8
N#Cc1ccc(OCC(=O)N2CCN(S(=O)(=O)c3cccs3)CC2)cc1	none
O=C(c1cc2cc3ccc(Cl)cc3nc2o1)N1CCN(Cc2ccc3c(c2)OCO3)CC1	none (no result: CatL block)
CC(=O)Oc1oc(-c2ccccc2)nc1/C=N/c1ccccn1	none (no result: CatB mixtures, CatS block)
Cc1ccc(S(=O)(=O)NCCSc2nnnn2-c2cc(C)ccc2C)cc1	none
CCCc1ncc(C(O)c2cccc3ccccc23)n1C (stereo unspecified)	none
CCC(=O)Nc1c(C#N)c2nc3ccccc3nc2n1-c1ccc(C)cc1	none
Cc1cccc(Nc2ncc3c(n2)CC(c2ccco2)CC3=O)c1 (stereo unspecified)	none
C[C@]12C=CC(=O)C=C1CC[C@H]1[C@@H]3C[C@@H](O)[C@](O)(C(=O)CO)[C@@]3(C)C[C@H](O)[C@@]12F	CatL block 94 (no result: CatB inh)
O=S(=O)(c1ccccc1)N1CCN(S(=O)(=O)c2ccccc2)C1	none
Cc1ccc(C(=O)NCCNC(=O)CN2CCCC2)cc1	none
CCCCn1c(NC(=O)c2ccc(F)cc2)c(C#N)c2nc3ccccc3nc21	DUSP1 inh inconclusive, Cdc25B inh 79.4
CCCOc1ccc(CCN2CCC(=O)NC2=O)cc1C	none (no result: CatL block)
CN(C)/C=N/c1nc2ccc3c(c2s1)CCCC3	none
COc1cc2c(cc1OC)C(C(=O)NCc1cccnc1)C(c1cccnc1)N(C)C2=O (stereo unspecified)	none
Nc1nonc1-c1nc2ccccc2n1CC(=O)N1CCCCC1	CatB mixtures 86.1, CatL block 66.2, CatB inh 81.2
COC(=O)c1ccccc1NC(=O)Cn1c(-c2nonc2N)nc2ccccc21	CatB mixtures 81.6, CatL block 66.0, CatB inh 70.0 (no result: CatS block)
CC(=O)Nc1nc2n(n1)C(c1ccccc1)C=C(c1ccccc1)N2 (stereo unspecified)	none (no result: CatL block)
O=C(COc1ccccc1)N1CCN(S(=O)(=O)c2cccs2)CC1	Cdc25B inh 61
CC(C)C(c1nnnn1C1CCCC1)N1CCCc2ccccc21 (stereo unspecified)	CatS block 32.5
COCCNC(=O)C(c1cccc(OC)c1)N(C(=O)Cn1nnc2ccccc21)c1cccnc1 (stereo unspecified)	CatB inh 23.0
COc1ccc(N2CCN(CCCNS(=O)(=O)c3c(C)noc3/C=C/N(C)C)CC2)cc1	CatL block 74.9
Cc1ccc(/C=N/c2sc3c(c2C#N)CCC3)s1	CatL block 105
N#C/C(C(=O)NCc1ccccc1)=C1\SC(CCO)C(=O)N1c1ccccc1 (stereo unspecified)	Cdc25B inh 84.1 (no result: CatB mixtures, CatS block)
CCOCCc1nnc(NC(=O)c2ccc(OC)c(OC)c2)s1	none
COc1ccc(S(=O)(=O)n2nc(OC(=O)c3ccccc3Br)cc2N)cc1	none
Cc1ccc(C)c(-n2nnnc2SCC(=O)c2ccc3c(c2)NC(=O)CO3)c1	DUSP1 inh 52.3
CCCCOc1ccc(C(=O)NCC(=O)NCC(=O)OCC)cc1	Cdc25B inh 90.9 (no result: CatB mixtures, CatS block)
CCCCCNc1nc(N2CCCC2)c2c(c1C#N)CCN(C)C2	none (no result: CatB mixtures, CatS block)
CC1CCCCN1CCNC(=O)c1cc2c(=O)n(C)c3ccccc3c2n1C (stereo unspecified)	none
COc1ccc(OC)c(NC(=O)CCCN2C(=O)C3C4C=CC(C4)C3C2=O)c1 (stereo unspecified)	none (no result: CatL block)
CN1CCc2c(sc3c2c(=O)n(-c2ccccc2)c2nnc(SCc4ccccc4)n32)C1	none
O=C(NCc1cccs1)C1CCN(c2nc3ccccc3o2)CC1	none
CC1CCN(CC(=O)NCc2ccccc2)CC1	none
CCSc1nc2ccccc2n1CC(=O)N1CCCCC1	CatL block 56.0
CCCN(CCC)CCNC(=O)C(NS(=O)(=O)c1ccc2c(c1)CCC(=O)N2)c1ccccc1 (stereo unspecified)	CatS block 81.7
COCCNC(=O)C(c1ccccc1)N(C(=O)Cn1nnc2ccccc21)c1cccnc1 (stereo unspecified)	none (no result: CatL block)
CCOC(=O)N1CCC(NC(=O)c2cccn3c(=O)c4cc(Br)ccc4nc23)CC1	DUSP1 inh 52.9

Compound activity as filed in PubChem BioAssay.
